Hit rate of the full screen: of about 2,500 compounds, about 1,100 (44%) were called active.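 The calls were made as follows: active = inhibition above 50% at 4 µM in the single-point screen; inactive = inhibition of 50% or less.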 The set was probably picked from earlier hits. This is one part of the list.

The nature of this test: TNF-a-driven NF-kB reporter inhibitors, primary screen, selectivity assay for NOD1/NOD2 signaling inhibitor project, cell-based, HEK293T NF-kB-Luc, luminescence (AID 1852). The note with it: TNF-a induced, 14 h, at 4 µM, stronger effect = higher value.
Consider `O=C(Nc1ccccc1C(=O)O)c1cc(S(=O)(=O)N2CCCCC2)c(Cl)cc1Cl`, for which the inhibition is 61% (active).
`CCCc1ccc(-c2c(C)sc(NC(=O)c3ccnn3C)c2C#N)cc1`: the inhibition was 86.3% (active).
As for `O=C(Nc1cccc([N+](=O)[O-])c1)c1ccc2ccccc2c1O`, the figure is 32.8% (inactive).
`CCN(CC)S(=O)(=O)c1cccc(-n2c(O)c(C=Nc3ccccc3C(=O)O)c3ccccc3c2=O)c1`: the inhibition is 70.1% (active).
With `Cc1ccccc1S(=O)(=O)Cc1ccc(C(=O)N2CCN(c3cccc(C)c3C)CC2)o1`, the inhibition is -33.6% (inactive).
`C/C=C/Cn1c(SCc2ccc(C)cc2)nc2c1c(=O)[nH]c(=O)n2C`: the inhibition is 18.9% (inactive).
As for `COc1ccc2c(c1)c(C(C)=O)c(C)n2-c1ccc(C(C)=O)cc1`, the figure is 71.3% (active).
Consider `CCN(CC)S(=O)(=O)c1cccc(C(=O)c2c(C)cc3ccccn23)c1`, for which the inhibition is 27.9% (inactive).
On to `CCOc1cc(/C=C2\CCC/C(=C\c3cc(Cl)c(O)c(OCC)c3)C2=O)cc(Cl)c1O`, for which the inhibition is 87.7% (active).
The value for `CC(=O)Nc1ccc(SCC(=O)c2cc(C)n(Cc3cccs3)c2C)cc1` was -119% (inactive).
On to `COc1ccccc1N1CCN(C(=S)Nc2ccc3nc(N4CCOCC4)cc(C)c3c2)CC1`, for which the inhibition is 38.6% (inactive).
The value for `COc1ccc(-n2ncc3c(N(C)C4CCCCC4)ncnc32)cc1` was 23.2% (inactive); that for `Cc1ccc[n+](CC(=O)Nc2ccc(Cl)c([N+](=O)[O-])c2)c1` was -10% (inactive).
Turning to `O=C(Nc1ccccc1)C1=C(c2ccccc2)S(=O)(=O)CCS1(=O)=O`, the inhibition is 60.9% (active).
As for `CC(=O)NC(c1ccc(Cl)cc1Cl)c1ccc2cccnc2c1O` (configuration not stated), the figure is 15.6% (inactive); as for `CC(=O)c1cn(CCOc2ccccc2C)c2ccccc12`, 46.6% (inactive); as for `COc1ccc(C(=O)/C=C/C(=O)N(CC(=O)NC2CCCCC2)Cc2ccccc2OC)c(O)c1`, 33.1% (inactive).
On to `Cc1nc2ccc(NS(=O)(=O)c3ccc(F)c(C)c3)cc2[nH]1`, for which the inhibition is 42.8% (inactive).
The value for `COc1ccc2[nH]c(=O)c(CN(Cc3cccnc3)S(=O)(=O)c3ccccc3F)cc2c1` was 50.9% (active); that for `CCCCc1cc(=O)oc2cc(O)cc(O)c12` was 21.4% (inactive).
As for `Cc1ccc(S(=O)(=O)Nc2cccc3cccnc23)c([N+](=O)[O-])c1`, the figure is 103% (active); as for `COc1cccc(Nc2nc(NCCO)c3ccccc3n2)c1`, 69.6% (active).
The value for `O=S(=O)(Nc1cccc(-c2cn3cccnc3n2)c1)c1ccc(-c2ccccc2)cc1` was 20.8% (inactive).
Turning to `CCc1ccc(-c2cc(C)no2)cc1S(=O)(=O)NCCCN1CCN(c2ccccc2)CC1`, the inhibition was 28.3% (inactive).
Consider `Cc1nc2ccccc2c2oc(C(=O)NCC3COc4ccccc4O3)cc12` (configuration not stated), for which the inhibition is 39.3% (inactive).
As for `Cc1cccc(-c2nnc(NC(=O)c3ccc(Cl)cc3)o2)c1`, the figure is 102% (active); as for `Cc1ccc(-n2nc3c(=O)n(C(C)C(=O)NCCC4=CCCCC4)nc(C)c3c2C)cc1` (configuration not stated), 54.3% (active); as for `O=C(CN(Cc1ccccc1)S(=O)(=O)c1ccc2c(c1)OCCO2)Nc1ccc2c(c1)OCCO2`, 8.4% (inactive).
For `Cc1ccc(S(=O)(=O)/N=C2/C=C(Sc3ncn[nH]3)C(=O)c3ccccc32)c(C)c1`, the inhibition is 100% (active).
The value for `C/C(=N\NC(=O)c1ccc(Cl)c(Cl)c1)c1ccccn1` was 102% (active); that for `Cc1ccccc1C(=O)N1CCN(c2ccccn2)CC1` was 48.2% (inactive).
As for `COc1ccc(CCNc2oc(COc3ccccc3Cl)nc2C#N)cc1OC`, the figure is 11.6% (inactive); as for `COc1cc(C(=O)NCCOc2cc(C)ccc2C(C)C)cc(OC)c1OC`, 52.4% (active).
For `CC1CCN(S(=O)(=O)c2nnc(NC(=O)c3cccc(Cl)c3)s2)CC1`, the inhibition was 37% (inactive).
As for `COc1cccc(-n2c(CN3CCN(c4ccccc4)CC3)nc3ccc([N+](=O)[O-])cc3c2=O)c1`, the figure is -0.2% (inactive).
The value for `C/C(=N\NC(=O)c1ccc(CN2CCc3ccccc3C2)cc1)c1ccccc1O` was 77.8% (active).
Take `Cc1ccc(C(=O)Nc2sc(C)c(-c3ccccc3)c2C(N)=O)cc1[N+](=O)[O-]`: the inhibition is -277% (inactive).
As for `Cc1nc2ccc(NS(=O)(=O)c3c(C)c(C)cc(C)c3C)cc2s1`, the figure is 61.8% (active); as for `Cc1ccc(NC2=C(Cl)C(=O)c3ccccc3C2=O)cc1`, -26.5% (inactive); as for `O=C(c1[nH]ncc1-c1ccccc1)C1CO1` (configuration not stated), 2.8% (inactive).
As to `COc1ccccc1CNc1ncnc2sccc12`, the inhibition was 54.1% (active).
As for `Cc1ccc2[nH]c3c(N4CCc5ccccc5C4)ncnc3c2c1`, the figure is 83.8% (active); as for `O=c1cc(-c2ccccc2)nc2cc(-c3ccc(Br)cc3)[nH]n12`, 38.7% (inactive).
Regarding `CC1CCN(C(=O)c2ccc(S(=O)(=O)Cc3cccc(F)c3)c([N+](=O)[O-])c2)CC1`, the inhibition was 16.5% (inactive).
The value for `COc1ccc(S(=O)(=O)NC(C)C(=O)Nc2cccc([N+](=O)[O-])c2)cc1` (configuration not stated) was 36.7% (inactive); that for `Cc1ccc(C(=O)NC(=C(Cl)Cl)S(=O)(=O)c2ccc(Cl)cc2)cc1` was 63.9% (active).
With `Cc1nc2c(-c3ccc(F)cc3)cnn2c(N)c1-c1ccccc1`, the inhibition was -226% (inactive).
As for `COc1cc(F)ccc1CN1CCC(C(=O)Nc2ccc(Oc3ccccc3)nc2)CC1`, the figure is 57% (active); as for `Cc1ccc(C)c(NC(=O)CSc2nc3nc(-c4cccs4)cc(C(F)(F)F)c3c(=O)[nH]2)c1`, 86.9% (active).
As for `COc1cc(CNc2ccc3[nH]c(=O)[nH]c3c2)ccc1OCc1cccc(C)c1`, the figure is 44.3% (inactive); as for `CSc1cccc(NS(=O)(=O)c2ccc3c(c2)CCN3C(C)=O)c1`, 25% (inactive).
As for `Cc1ccc(-c2csc(NC(=O)c3ccc4c(=O)n5c(nc4c3)CCCCC5)n2)cc1`, the figure is 97.1% (active).
In the case of `CN(C)c1ccnc2sc(C(N)=O)c(N)c12`, the inhibition is 83.5% (active).
The value for `CCN(CC(=O)Nc1ccc([N+](=O)[O-])cc1OC)c1ccccc1` was -39% (inactive).
As for `CCN(CC)S(=O)(=O)c1ccc(Oc2ccc(S(=O)(=O)N(CC)CC)cc2)cc1`, the figure is 70.1% (active).
As for `O=C(N/N=C\c1ccc([N+](=O)[O-])s1)C1COc2ccccc2O1` (configuration not stated), the figure is 17.5% (inactive); as for `CCn1c(SCC(=O)Nc2ccc(OC)cc2)nc2nc3c(cc2c1=O)CCCC3`, -16.7% (inactive); as for `COc1ccccc1C(=O)Nc1nc(-c2ccc(S(=O)(=O)N3CCOCC3)cc2)cs1`, 99.6% (active).
For the compound `O=c1c(Cl)c(Cl)cnn1Cc1ccc(F)cc1`, the inhibition was 33.4% (inactive).
Turning to `CC(C)(C)OC(=O)NCC(=O)Oc1cc2oc(=O)cc(-c3ccccc3)c2cc1Cl`, the inhibition is 58% (active).
The value for `CCOC(=O)C1=C(C)N=c2s/c(=C/c3cccc([N+](=O)[O-])c3O)c(=O)n2C1c1ccccc1` (configuration not stated) was 74.5% (active).
Take `COc1cc(/C=C/C(=O)c2ccc(NS(=O)(=O)c3ccc(C)cc3)cc2)cc(OC)c1O`: the inhibition was 78.9% (active).
As for `Cc1cccc(N(Cc2cc(=O)[nH]c3ccccc23)C(=O)CCl)c1`, the figure is 78.4% (active).
The value for `O=C(NNC(=O)c1cc(-c2ccccc2)nn1-c1ccccc1)c1ccccc1` was 11.9% (inactive); that for `COc1cc(OC)c(OC)cc1/C=C1\CC(C)C/C(=C\c2cc(OC)c(OC)cc2OC)C1=O` (configuration not stated) was 32.3% (inactive); that for `Cc1ccc2cc(C)c(N3CCC(C)CC3)nc2c1` was 20.9% (inactive).
Take `Cc1ccc(C(=O)Sc2cccccc2=O)cc1`: the inhibition was 103% (active).
The value for `COc1ccc(-c2cc(C(F)(F)F)nc(S(C)(=O)=O)n2)cc1` was 77.6% (active).
The value for `COc1ccc(NC(=O)/C(Cl)=C(/Cl)S(=O)Cc2ccccc2)cn1` (configuration not stated) was 104% (active); that for `Cc1ccc2c(c1)-c1ncc(C(=O)c3cc(Br)ccc3O)cc1CO2` was 36.7% (inactive); that for `FC(F)(F)c1cnc(NNC(=S)Nc2ccccc2Cl)c(Cl)c1` was -6.8% (inactive).
With `CSc1nc2ccc(NS(=O)(=O)c3ccc4c(c3)OCCO4)cc2s1`, the inhibition is 100% (active).
As for `CCOC(=O)c1c(-c2ccccc2)oc2cc(Br)c(O)c(C=O)c12`, the figure is 50% (inactive); as for `CC(=O)c1c(O)c(C)c(O)c2c1OC1=CC(=O)C(C(C)=O)C(=O)[C@@]12C` (some centres not stated), 80.3% (active).
As for `C/C(Cn1nnc([N+](=O)[O-])n1)=N\NC(=O)c1ccc(Cl)c(Cl)c1`, the figure is 31.3% (inactive); as for `O=C(NNC(=O)c1ccccc1OCc1ccccc1)c1ccccc1O`, 77.9% (active).
As for `Oc1cc2c(cc1C(c1ccc(Br)cc1)N1CCCC1)OCO2` (configuration not stated), the figure is -3.2% (inactive); as for `O=C(NNC(=S)NC(=O)c1cccc([N+](=O)[O-])c1)c1ccc(Br)cc1`, -11.7% (inactive); as for `COc1ccc(NC(=O)CN(C)C(=O)c2ccccc2OC)cc1`, -11.8% (inactive).
On to `O=c1c2c(nc3c(-c4ccc(Cl)cc4)c[nH]n13)CCC2`, for which the inhibition is 102% (active).
For the compound `Nc1[nH]nc2ncc3cc4ccccc4nc3c12`, the inhibition is 36.8% (inactive).
Consider `CCCCCCCCn1ccc(=N)cc1`, for which the inhibition was 62.3% (active).
As for `N#Cc1ccc(C(=O)Nc2nc(-c3cccs3)c(C(=O)C(F)(F)F)s2)cc1`, the figure is 70% (active).
The value for `COc1ccc(OC)c(-c2csc(NC(=O)C3=NNC(=O)CC3)n2)c1` was 37.1% (inactive); that for `COc1ccc(CC(=O)Nc2cccc(-c3nnc(-c4ccc(C)cc4)o3)c2)cc1OC` was 77.2% (active); that for `CC(=O)Nc1nc(C)c(-c2csc(Nc3cccc([N+](=O)[O-])c3)n2)s1` was 24.8% (inactive).
The value for `CCOC(=O)C1CCN(C(=O)Cn2cnc3sc(C)c(S(=O)(=O)N4CCC(C)CC4)c3c2=O)CC1` was 55.3% (active); that for `Cc1ccc2[nH]c3c(N4CCN(Cc5ccccc5)CC4)ncnc3c2c1` was 76.9% (active); that for `Cc1nc([N+](=O)[O-])c(Br)n1Cc1ccc(Cl)c(Cl)c1` was 7.2% (inactive).
`CCOC(=O)c1sc2ccccc2c1OC(=O)c1ccc(C)cc1`: the inhibition was 17.4% (inactive).
As for `Cc1ccc(S(=O)(=O)NC(CC(C)C)C(=O)N2CC(C)OC(C)C2)cc1` (configuration not stated), the figure is 9.2% (inactive); as for `CCc1ccc(NC(=O)c2cnc(N3CCN(c4ccccn4)CC3)c3ccccc23)cc1`, 78.3% (active).

Broadly, the inhibition is the change of the read-out against control, counted positive when it falls.

Values taken from PubChem BioAssay AID1852 (Sanford-Burnham Center for Chemical Genomics, 2009).
